This is a sample that favours compounds with a hit; in the whole collection about 2% have one here.
MBD2 DNA inh: inhibitors of human MBD2 binding to methylated oligonucleotide; TR-FRET; inhibition, % at 4.4 µM; 370,000 tested, 0.31% active; AID 686964; in the data active = inhibition above about 13%
Target sequence (Q9UBB5 whole entry, looked up): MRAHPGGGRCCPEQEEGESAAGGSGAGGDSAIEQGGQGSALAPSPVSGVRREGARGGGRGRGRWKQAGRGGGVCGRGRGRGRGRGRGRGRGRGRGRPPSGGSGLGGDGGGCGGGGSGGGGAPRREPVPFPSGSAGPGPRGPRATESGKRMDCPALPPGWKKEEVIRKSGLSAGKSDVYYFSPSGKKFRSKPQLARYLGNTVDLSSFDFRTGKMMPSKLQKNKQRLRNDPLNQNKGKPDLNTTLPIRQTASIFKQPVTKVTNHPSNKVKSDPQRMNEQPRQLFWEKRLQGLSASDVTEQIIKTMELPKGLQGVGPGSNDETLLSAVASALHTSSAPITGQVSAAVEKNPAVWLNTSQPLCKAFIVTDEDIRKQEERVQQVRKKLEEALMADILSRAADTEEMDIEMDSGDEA
UHRF1 MBD2 ctr: human UHRF1 methylated DNA binding inhibitors; UHRF1 binding to methylated oligo, TR-FRET; inhibition, % at 4.4 µM; 370,000 tested, 0.75% active; in the data active = inhibition above about 21%;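 note: UHRF1 SRA domain binding a hemimethylated CpG hairpin DNA probe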
TCR CD3 inh: blocks the human TCR-CD3 interaction; TAMRA-labeled TCR probe fluorescence, biochemical; inhibition, % at 9.4 µM; 360,000 tested, 0.37% active; in the data active = inhibition above about 19%;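 note: recombinant mutant TCR 2C K166C tagged with TAMRA read by polarization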
LEDGF integ inh: blocks HIV-1 LEDGF/p75-dependent DNA integration; TR-FRET IN-LEDGF/p75 DNA integration, Eu/Cy5; inhibition, % at 3.7 µM; AID 743269; 370,000 tested, 0.64% active;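 active = inhibition above the screen-wide mean plus 3 SD, cut at about 13% in these data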;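 note: signal is the Cy5 over europium emission ratio at 671 and 618 nm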
Rin1 Abl inh: inhibitors of human Rin1-Abl protein interaction; P00519+Q13671; TR-FRET Rin1/Abl binding, biochemical; inhibition, % at 7.35 µM; 360,000 tested, 0.4% active; AID 588664; in the data active = inhibition above about 5%, passing the limit was not always enough
UHRF1 ctr MBD2: inhibits human UHRF1 binding to methylated oligonucleotide, MBD2 counter-screen | shares compounds with MBD2 DNA inh | TR-FRET | inhibition, % at 4.4 µM | 1,000 tested, 25% active; in the data active = inhibition above about 21%;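 note: UHRF1 SRA domain binding a labeled hemimethylated CpG hairpin DNA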
MBD2 confirm: confirmation of human MBD2-DBD methylated oligonucleotide binding inhibitors | shares compounds with MBD2 DNA inh | inhibition, % at 4.4 µM | TR-FRET MBD2-DBD binding to methylated oligonucleotide | 1,000 tested, 26% active
IN multimer up: HIV-1 integrase multimerization activation, counter-screen | activation, % at 7.7 µM | TR-FRET HIV-1 integrase multimerization, biochemical | 2,000 tested, 17% active | shares compounds with LEDGF integ inh; in the data active = activation above about 8.9%
TR-FRET interf: counter-screen for LEDGF/p75 integration inhibitors: TR-FRET optical interference; shares compounds with LEDGF integ inh; TR-FRET optical interference counterscreen, HIV-1 IN multimerization; inhibition, % at 7.7 µM; 2,000 tested, under 10 active; AID 1053135;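 active = inhibition above the mean over all tested compounds plus 3 SD, which no compound reached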
IN-LEDGF confirm: confirmation of HIV-1 LEDGF/p75-dependent integration inhibitors. shares compounds with LEDGF integ inh. TR-FRET LEDGF/p75-dependent HIV-1 integration, biochemical. inhibition, % at 3.7 µM. 2,000 tested, 36% active. AID 1053136
Of the large screens only hits and unclear results are named; the others gave an inactive call (follow-up assays come after a bar, where shown); ! = repeats disagree. Cut-off read from the data, not from the text of the source, unless noted: active = inhibition above about 14%; inactive = the rest.

O=C(O)CCCN1C(=O)/C(=C/C=C/c2ccco2)SC1=S	MBD2 DNA inh 70, UHRF1 MBD2 ctr 98, LEDGF integ inh 87 | UHRF1 ctr MBD2 91 | MBD2 confirm 49 | IN multimer up 13 | TR-FRET interf inactive | IN-LEDGF confirm 83
Nc1ccc(C(CC(=O)O)n2cccc2)cc1 (stereo not drawn)	MBD2 DNA inh 43, UHRF1 MBD2 ctr 100, LEDGF integ inh 65 | UHRF1 ctr MBD2 inactive | MBD2 confirm inactive | IN multimer up inactive | TR-FRET interf inactive | IN-LEDGF confirm inactive
Cc1ccc(S(=O)(=O)N(C)C)cc1NC(=O)CCc1c[nH]c2ccccc12	none
COc1ccc(-c2cc(=O)[nH][nH]2)cc1OC	MBD2 DNA inh 16, LEDGF integ inh 42 | UHRF1 ctr MBD2 inactive | MBD2 confirm inactive | IN multimer up inactive | TR-FRET interf inactive | IN-LEDGF confirm inactive
COc1ccc(Cl)cc1N1C(=O)CC(N2CCN(S(=O)(=O)c3ccccc3F)CC2)C1=O (stereo not drawn)	none
O=C(N/C=C/c1ccco1)OCc1ccccc1	MBD2 DNA inh 15, UHRF1 MBD2 ctr 24, LEDGF integ inh 36 | UHRF1 ctr MBD2 26 | MBD2 confirm 27 | IN multimer up 31 | TR-FRET interf inactive | IN-LEDGF confirm 36
Nc1ccc2nc(-c3cccc(-c4nc5ccc(N)cc5[nH]4)c3)[nH]c2c1	MBD2 DNA inh 14, UHRF1 MBD2 ctr 26, LEDGF integ inh 16 | UHRF1 ctr MBD2 inactive | MBD2 confirm inactive | IN multimer up 60 | TR-FRET interf inactive | IN-LEDGF confirm inactive
CCOC(=O)c1cccc(NC(=O)CN(C)S(=O)(=O)c2cc(OC)ccc2OC)c1	none (no result: TCR CD3 inh, Rin1 Abl inh)
CCCOc1ccc(/C=c2\sc3nc(-c4ccco4)nn3c2=O)cc1OCC	MBD2 DNA inh 31, UHRF1 MBD2 ctr 31, LEDGF integ inh 13 | UHRF1 ctr MBD2 inactive | MBD2 confirm inactive | IN multimer up inactive | TR-FRET interf inactive | IN-LEDGF confirm inactive
O=C1Nc2ccccc2N=C(c2ccc3c(c2)OCO3)C1N(CCc1ccccc1)C(=O)CSc1ncccn1 (stereo not drawn)	none
O=C1S/C(=C\C=C\c2ccco2)C(=O)N1c1ccccc1	MBD2 DNA inh 13, UHRF1 MBD2 ctr 25, LEDGF integ inh 40 | UHRF1 ctr MBD2 inactive | MBD2 confirm inactive | IN multimer up inactive | TR-FRET interf inactive | IN-LEDGF confirm 23
CSc1nc(N(CCO)CCO)c2sc3nc(-c4ccco4)c4c(c3c2n1)CCC4	MBD2 DNA inh 18, UHRF1 MBD2 ctr 24, LEDGF integ inh 16 | UHRF1 ctr MBD2 31 | MBD2 confirm 36 | IN multimer up 12 | TR-FRET interf inactive | IN-LEDGF confirm 53
CCOC(=O)c1oc2c(C)c(O)ccc2c(=O)c1-c1nncn1-c1ccccc1	none
C=CCn1c(SCC(=O)N2N=C(c3ccco3)CC2c2ccco2)nnc1-c1ccncc1 (stereo not drawn)	none
O=C(NN=Cc1ccc2c(c1)OCO2)NN=Cc1ccc2c(c1)OCO2	none
COC(=O)c1ccc(C)c(NC(=O)CSc2sc3c(O)cc(=O)[nH]c3c2C#N)c1	MBD2 DNA inh 14, UHRF1 MBD2 ctr 51, LEDGF integ inh 14 | UHRF1 ctr MBD2 22 | MBD2 confirm inactive | IN multimer up 20 | TR-FRET interf inactive | IN-LEDGF confirm 36
COc1ccc(C(c2c(C)[nH]n(-c3ccccc3)c2=O)c2c(C)[nH]n(-c3ccccc3)c2=O)cc1OC	MBD2 DNA inh 16, LEDGF integ inh 26 | UHRF1 ctr MBD2 inactive | MBD2 confirm inactive | IN multimer up inactive | TR-FRET interf inactive | IN-LEDGF confirm inactive
CC(=O)OCCCNc1cc(SCc2ccco2)c2nonc2c1[N+](=O)[O-]	MBD2 DNA inh 14, UHRF1 MBD2 ctr 59, LEDGF integ inh 66 | UHRF1 ctr MBD2 inactive | MBD2 confirm inactive | IN multimer up inactive | TR-FRET interf inactive | IN-LEDGF confirm 24
CCCCNC(=O)C1c2ccccc2OCC(=O)N1Cc1ccco1 (stereo not drawn)	none (no result: Rin1 Abl inh)
Cc1nn(CCc2n[nH]c(=S)n2-c2ccc(F)c(Cl)c2)c(C)c1[N+](=O)[O-]	none
CCN(CC)S(=O)(=O)c1ccc(N2CCCC2)c(NC(=O)c2nn(C)c(=O)c3ccccc23)c1	none
O=C(O)Cc1c[nH]c2cccc(O)c12	MBD2 DNA inh 55, UHRF1 MBD2 ctr 95, LEDGF integ inh 73 | UHRF1 ctr MBD2 40 | MBD2 confirm 16 | IN multimer up 55 | TR-FRET interf inactive | IN-LEDGF confirm 39
Cc1ccc(NC(=O)CNC(=O)N2CC(=O)Nc3ccccc32)cc1F	none
O=C1c2c(O)ccc(O)c2C(=O)c2c(NCCNCCO)ccc(NCCNCCO)c21	MBD2 DNA inh 110, UHRF1 MBD2 ctr 96, LEDGF integ inh 49 | UHRF1 ctr MBD2 94 | MBD2 confirm 106 | IN multimer up 24 | TR-FRET interf inactive | IN-LEDGF confirm 38!
O=C(O)c1ccc(N/N=C/C2=C(N3CCOCC3)C(=C\c3ccccc3)/CC2)cc1	MBD2 DNA inh 19, UHRF1 MBD2 ctr 51, LEDGF integ inh 54 | UHRF1 ctr MBD2 inactive | MBD2 confirm inactive | IN multimer up inactive | TR-FRET interf inactive | IN-LEDGF confirm 17
CCC(C)[C@H]1CNCCN1CCc1cccc(F)c1 (stereo partly drawn)	none
O=C(NN1C(=O)/C(=C/C=C/c2ccco2)SC1=S)c1ccccc1O	MBD2 DNA inh 56, UHRF1 MBD2 ctr 95, LEDGF integ inh 81 | UHRF1 ctr MBD2 66 | MBD2 confirm 30 | IN multimer up 73 | TR-FRET interf inactive | IN-LEDGF confirm 80
O=C(NC(Cc1ccccc1)C(=O)N1CCCCC1)c1ccccc1 (stereo not drawn)	none
Cn1c(-c2ccc3c(c2)OCO3)cnc1NCc1ccccc1	none
CCOC(=O)C(C)N1C(=O)S/C(=C\c2ccc(-c3ccccc3C(=O)O)o2)C1=O (stereo not drawn)	MBD2 DNA inh 31, UHRF1 MBD2 ctr 55, LEDGF integ inh 18 | UHRF1 ctr MBD2 49 | MBD2 confirm 16 | IN multimer up inactive | TR-FRET interf inactive | IN-LEDGF confirm 18
CC(=O)c1sc(NCc2ccc(C)cc2)nc1C	none
O=C(O)C(Cc1ccccc1)N1C(=O)/C(=C/C=C/c2ccco2)SC1=S (stereo not drawn)	MBD2 DNA inh 94, UHRF1 MBD2 ctr 98, LEDGF integ inh 86 | UHRF1 ctr MBD2 98 | MBD2 confirm 71 | IN multimer up 27 | TR-FRET interf inactive | IN-LEDGF confirm 82
